This is an account of results in PubChem BioAssay AID602449 (Sanford-Burnham Center for Chemical Genomics, 2012).

Molecules are shown by their SMILES. Among all 360,000 compounds or so, about 5,000 (1.4%) were called active.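 The calls were made as follows: active = inhibition of 50% or more, scaled per plate between neutral and stimulator controls; inactive = the rest.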 Many of the other results were omitted from the sample, so actives are more common in it than they were.

Usually inhibition stands for the relative decrease from the control value, in per cent.

A short description of the test: mitochondrial permeability transition pore inhibitors, primary screen, biochemical, isolated mouse mitochondria, absorbance (AID 602449).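 Also: 0% = DMSO wells given calcium and 100% = 1 mM EGTA wells.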 The settings on record: Ca2+ swelling absorbance, 30 min, at 10 µM, stronger effect = higher value.
As to `O=[N+]([O-])c1ccc(N/N=C/c2ccccc2)cc1`, the inhibition was 63.2% (active).
The result for `CCCCc1nc(NCc2ccccc2)c(C#N)c2c1CCCC2` reads 5.4% (inactive); that for `CCN(CC)C(=O)Oc1ccc(OC(=O)N(CC)CC)cc1`, -0.8% (inactive).
The result for `CSc1sc(C(=O)NNC(=O)c2ccc(Cl)cc2)c2c1C=CCC2` reads 3% (inactive); that for `CCCc1cc(=O)[nH]c(SCC(=O)Nc2sc3c(c2C#N)CCCC3)n1`, 4% (inactive); that for `O=C(Nc1cccc(Cl)c1)Nc1ccccc1NS(=O)(=O)c1cccs1`, 87.7% (active).
Regarding `O=C(CN1C(=O)CC(c2ccccc2)=Nc2ccccc21)NC1CCCCC1`, the inhibition is -0.4% (inactive).
On to `COc1ccc(/C=C2\CCCC3C2=NN(C(=O)c2scnc2C)C3c2ccc(OC)cc2)cc1` (stereo not given), for which the inhibition was -3.7% (inactive).
The result for `CC(C)c1ccc(C=NNc2ccc([N+](=O)[O-])cn2)cc1` reads 7% (inactive).
The result for `CCCNC(=O)c1ccccc1NC(=O)CSCc1ccc(OC)cc1` reads 0% (inactive); that for `COc1cc(NS(=O)(=O)c2ccc(NC(=S)NC(=O)c3ccccc3)cc2)nc(OC)n1`, -1.6% (inactive).
The result for `Nc1nnc(SCC(=O)Nc2ccc3nc(SCC(=O)Nc4ccccc4)sc3c2)s1` reads 95.5% (active).
As to `COc1ccc(S(=O)(=O)NCCCCOc2ccc(Cl)cc2)cc1`, the inhibition was 98.5% (active).
The result for `CC(C)(C)c1nnc(NC(=O)C2c3ccccc3Oc3ccccc32)s1` reads 6.5% (inactive); that for `COc1cccc(NC(=O)Cn2cnc3sc(C)c(S(=O)(=O)N4CCN(C)CC4)c3c2=O)c1`, 0.8% (inactive); that for `COC(=O)[C@@]12C[C@@H](CC(=O)NCc3cccc(C(F)(F)F)c3)C(=O)N(Cc3ccco3)C1=CCC(C)(C)C2`, -0.5% (inactive).
The result for `COc1ccc(S(=O)(=O)NCCOc2ccccc2)cc1F` reads 0.7% (inactive).
In the case of `COc1ccc(CC(=O)Nc2ccccc2NC(=O)c2ccco2)cc1OC` it was 2.5% (inactive); in that of `O=C(NCc1ccc(F)cc1)C(c1ccccc1)N(C(=O)c1csnn1)C1CC1` (stereo not given), 4.8% (inactive).
Regarding `CC(=O)c1c(C)[nH]c(C(=O)COC(=O)c2cccc(S(=O)(=O)N(C)c3ccccc3)c2)c1C`, the inhibition is 99.3% (active).
The result for `CCOc1cc2[nH]c(=O)n(CCC(=O)NCc3ccc(OC)cc3)c(=O)c2cc1OCC` reads -0.2% (inactive); that for `CC1=C(C(=O)N2CCOCC2)CC(CC(=O)NCc2cccc3ccccc23)C(=O)N1CCC1=CCCCC1` (stereo not given), -2.5% (inactive).
In the case of `O=C(COc1ccc(F)cc1Br)NCC1COc2ccccc2O1` (stereo not given) it was 1.6% (inactive); in that of `CC(C)(C)C(=O)NC(NC(=S)Nc1ccc(S(N)(=O)=O)cc1)C(Cl)(Cl)Cl` (stereo not given), -2.5% (inactive); in that of `N#Cc1nc(N)nc(N(c2ccccc2)c2ccccc2)n1`, 0% (inactive).
In the case of `Cc1ccc2c(c1)C(c1ccccc1)N(C(=O)c1ccc(S(=O)(=O)N3CCOCC3)cc1)CC(=O)N2` (stereo not given) it was -0.3% (inactive).
Turning to `CCCCn1c(N)c(N(CCC(C)C)C(=O)COC(=O)c2cccnc2OCC)c(=O)[nH]c1=O`, the inhibition was 0.7% (inactive).
The result for `O=C1CSC(=S)N1c1ccc(Cl)c(Cl)c1` reads 2.2% (inactive).
In the case of `O=C(NCCCn1ccnc1)C(=O)c1cn(CC(=O)N2CCCCCC2)c2ccccc12` it was 0% (inactive).
The result for `COc1ccc(OC)c(C(O)c2ncc(-c3cccc(C(F)(F)F)c3)[nH]2)c1` (stereo not given) reads 1% (inactive); that for `Cc1nc(-c2ccc(F)cc2)c(CC(=O)Nc2cc(S(=O)(=O)N3CCCCC3)ccc2C)s1`, -0.4% (inactive); that for `O=C(Nc1nnc(SCc2ccccc2Cl)s1)c1cccc([N+](=O)[O-])c1`, 96.3% (active).
With `COc1ccccc1C1C(C#N)=C(N)Oc2c1c(-c1ccccc1)nn2-c1ccccc1` (stereo not given), the inhibition is 43.7% (inactive).
In the case of `CC(C)(C)c1cc[n+](-c2[nH]c(=O)sc2/C=N/N=C(\[O-])c2ccccc2)cc1` it was -1.9% (inactive).
On to `C=C1c2c(Cl)ccc(O)c2C(O)=C2C(=O)[C@]3(O)C(O)=C(C(N)=O)C(=O)[C@@H](N(C)C)[C@@H]3[C@@H](O)C12` (stereo not given in full), for which the inhibition was 80.1% (active).
Regarding `O=C(CNCCC1=CCCCC1)Nc1ccccc1N1CCCCCC1`, the inhibition was 11.6% (inactive).
In the case of `NC[C@H](Cc1ccccc1)NCCc1cc(C(F)(F)F)cc(C(F)(F)F)c1` it was 88.5% (active); in that of `O=C(OC1CC2CC1[C@H]1CCCCN1C2=O)N1CCOCC1` (stereo not given in full), -3% (inactive); in that of `O=C(NNC(=O)c1cccc(S(=O)(=O)Nc2ccc(Cl)cc2)c1)c1ccc(=O)[nH]c1`, -1.3% (inactive).
The result for `O=C(NC(=O)c1cc(OCC(F)(F)F)ccc1OCC(F)(F)F)Nc1ccccc1` reads 12.2% (inactive).
The result for `O=C(NNc1c2ccccc2nc2ccccc12)c1cc2ccccc2cc1O` reads 104% (active); that for `COc1ccc(NC(=O)c2sc(=O)n(Cc3ccc(S(=O)(=O)N(C)C)cc3)c2C)cc1`, -1.7% (inactive).
For the compound `CC(=O)Nc1nc2c(s1)C(=O)NCC(C)(C)C2`, the inhibition was 0% (inactive).
In the case of `COC(=O)C1(C)NC(c2ccccc2OC)C2C(=O)N(c3ccccc3)C(=O)C21` (stereo not given) it was 1.1% (inactive); in that of `CC(C)Oc1ccc(C(=O)Nc2cc(=O)n(C)c(=O)n2C)cc1`, -1.9% (inactive).
In the case of `CCCCCc1c(Cc2ccccc2)ncn1CCc1ccccc1OC` it was 85.6% (active); in that of `Cc1sc2ncnc(N3CCC(C(=O)NNC(=O)c4ccc(F)cc4)CC3)c2c1C`, 0.7% (inactive).
On to `CCCc1nc(N)nc2c1C(=O)CC(C)(C)C2`, for which the inhibition was -2.5% (inactive).
In the case of `NC(N)=N/N=C/c1ccc(OCc2ccc(Cl)cc2Cl)cc1` it was 6% (inactive); in that of `O=C(c1ccc(-c2ccccc2)cc1)C1CCCN(C(=O)c2cncs2)C1` (stereo not given), -1.8% (inactive).
The result for `CCOC(=O)c1sc(=NC(=O)/C=C/c2cccs2)n(C)c1C` reads 1.4% (inactive).
On to `COc1ccc(C(=O)NC2CCCc3c2cnn3-c2cccc(C)c2C)c(OC)n1` (stereo not given), for which the inhibition was 71% (active).
In the case of `CCOC(=O)c1c(NC(=O)CNC2CCCc3ccccc32)sc(C(N)=O)c1C` (stereo not given) it was 0.8% (inactive); in that of `COc1cccc(N(Cc2nnc3n2CCCCC3)C(=O)Nc2ccccc2F)c1`, 0.7% (inactive).
In the case of `CC(Oc1ccc(-c2ccccc2)c(F)c1)c1ccn(S(=O)(=O)c2cccc3ccccc23)n1` (stereo not given) it was 1% (inactive); in that of `OC(c1ccccc1)c1nccn1Cc1ccccc1` (stereo not given), -1.7% (inactive).
`Brc1ccc(Nc2c3c(nc4ncnn24)CCC3)cc1`: the inhibition is -4.1% (inactive).
The result for `Cc1cccc(NC(=S)NCc2ccc3[nH]c4c(c3c2)CCCC4)c1` reads 1% (inactive).
The result for `CCN(CC(=O)NCCCN1CCOCC1)S(=O)(=O)c1cc(Cl)ccc1Cl` reads -1.1% (inactive).
`COc1cccc(C(O)c2ncc(-c3ccc4ccccc4c3)[nH]2)c1` (stereo not given): the inhibition is -0.1% (inactive).
